Laboratory results taken from the supplement of paper PMC3414501.
Where a name gives a salt, the structure may show the parent alone.

Tested on: S. cerevisiae NKY1551 his4x/his4B, sporulating;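 active = HIS4 sensitivity z-score above 5 vs DMSO controls; inactive = score 5 or below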
Test: HIS4 meiotic recombination assay sensitivity score (z-score vs DMSO controls); higher = stronger inhibition of sporulation/recombination, active = hit call of the paper

SMILES	HIS4 meiotic recombination assay sensitivity score
CNS(=O)(=O)Cc1ccc2[nH]cc(CCN(C)C)c2c1 [Sumatriptan succinate] (stock concentration (mM, diluted 1:100): 7.2)	-0.69 (inactive)
CC(=O)[C@@]1(O)CC[C@H]2[C@@H]3C[C@H](C)C4=CC(=O)CC[C@]4(C)[C@H]3CC[C@@]21C [Medroxyprogesterone] (stock concentration (mM, diluted 1:100): 10)	0.24 (inactive)
C[C@@H](c1ncncc1F)[C@](O)(Cn1cncn1)c1ccc(F)cc1F [Voriconazole] (stock concentration (mM, diluted 1:100): 9.9)	0.14 (inactive)
C=CC[C@@H]1/C=C(\C)C[C@H](C)C[C@H](OC)[C@H]2O[C@@](O)(C(=O)C(=O)N3CCCC[C@H]3C(=O)O[C@H](/C(C)=C/[C@@H]3CC[C@@H](O)[C@H](OC)C3)[C@H](C)[C@@H](O)CC1=O)[C@H](C)C[C@@H]2OC [Tacrolimus] (stock concentration (mM, diluted 1:100): 10)	-0.77 (inactive)
CCOC(=O)OC(C)OC1=C(C(=O)Nc2ccccn2)N(C)S(=O)(=O)c2ccccc21 (stereo unspecified) [Ampiroxicam] (stock concentration (mM, diluted 1:100): 10)	1.18 (inactive)
CN(C)CCCSc1ccccc1NC(=O)/C=C/c1ccccc1 [Cinanserin] (stock concentration (mM, diluted 1:100): 10)	7.73 (active)
CC[C@@H]1C(=O)OC[C@@H]1Cc1cncn1C [Pilocarpine hydrochloride] (stock concentration (mM, diluted 1:100): 10)	-0.54 (inactive)
Nc1ncnc2c1ncn2[C@@H]1O[C@H](CO)C[C@@H]1O [3-Deoxydenosine] (stock concentration (mM, diluted 1:100): 10)	7.05 (active)
CN1CCN(c2c(F)cc3c(=O)c(C(=O)O)cn4c3c2SCC4)CC1 [Rufloxacin hydrochloride] (stock concentration (mM, diluted 1:100): 10)	-0.04 (inactive)
CC[C@H](C)C(=O)O[C@H]1C[C@H](O)C=C2C=C[C@H](C)[C@H](CC[C@@H](O)C[C@@H](O)CC(=O)O)[C@H]21 [Pravastatin sodium] (stock concentration (mM, diluted 1:100): 9.5)	-0.46 (inactive)
Cn1nnc2c(C(N)=O)ncn2c1=O [Temozolomide] (stock concentration (mM, diluted 1:100): 10)	-0.54 (inactive)
Cc1nc2n(c(=O)c1CCN1CCC(c3noc4cc(F)ccc34)CC1)CCCC2 [Risperidone] (stock concentration (mM, diluted 1:100): 10)	1.75 (inactive)
C[N+]1(C)CCC(OC(=O)C(O)(c2ccccc2)C2CCCC2)C1 (stereo unspecified) [Glycopyrrolate] (stock concentration (mM, diluted 1:100): 10)	-0.65 (inactive)
NNCCc1ccccc1 [Phenelzine sulfate salt] (stock concentration (mM, diluted 1:100): 10)	-3.78 (inactive)
CN1[C@@H](CC(=O)c2ccccc2)CCC[C@H]1C[C@H](O)c1ccccc1 [Lobeline hydrochloride] (stock concentration (mM, diluted 1:100): 10)	0.57 (inactive)
CC(=O)O[C@H]1C[C@@H]2CC[C@@H]3[C@H](CC[C@@]4(C)[C@H]3C[C@H]([N+]3(C)CCCCC3)[C@@H]4OC(C)=O)[C@@]2(C)C[C@@H]1N1CCCCC1 [Vecuronium bromide] (stock concentration (mM, diluted 1:100): 10)	-1.64 (inactive)
Cc1ccsc1C(=CCCN1CCC[C@@H](C(=O)O)C1)c1sccc1C [Tiagabine hydrochloride] (stock concentration (mM, diluted 1:100): 9.1)	5.07 (active)
CNCC[C@H](Oc1cccc2ccccc12)c1cccs1 [Duloxetine hydrochloride] (stock concentration (mM, diluted 1:100): 8.9)	7.17 (active)

SMILES	HIS4 meiotic recombination assay sensitivity score
O=C(CCNNC(=O)c1ccncc1)NCc1ccccc1 [Nialamide] (stock concentration (mM, diluted 1:100): 10)	-1.89 (inactive)
CN1CC(=O)N2[C@H](c3ccc4c(c3)OCO4)c3[nH]c4ccccc4c3C[C@@H]2C1=O [Tadalafil] (stock concentration (mM, diluted 1:100): 10)	-0.28 (inactive)
CS(=O)(=O)c1ccc(-c2cc(Br)sc2-c2ccc(F)cc2)cc1 (stock concentration (mM, diluted 1:100): 10)	1.98 (inactive)
O=C(O)CCc1nc(-c2ccccc2)c(-c2ccccc2)o1 [Oxaprozin] (stock concentration (mM, diluted 1:100): 10)	-0.23 (inactive)
CCN(CC)CC1CCCCN1CC(=O)N1c2ccccc2C(=O)Nc2cccnc21 (stereo unspecified) [Otenzepad] (stock concentration (mM, diluted 1:100): 10)	-0.63 (inactive)
CCOC(=O)c1ccc(OC(=O)CCCCCNC(=N)N)cc1 [Gabexate mesylate] (stock concentration (mM, diluted 1:100): 7.7)	2.41 (inactive)
COC(=O)C1=C(C)NC(C)=C(C(=O)OC)C1c1ccccc1[N+](=O)[O-] [Nifedipine] (stock concentration (mM, diluted 1:100): 10.7)	1.3 (inactive)
COc1cc(C)c(Cc2cnc(N)nc2N)cc1OC [Ormetoprim] (stock concentration (mM, diluted 1:100): 10)	-0.05 (inactive)
Nc1nc2ccc(OC(F)(F)F)cc2s1 [Riluzole] (stock concentration (mM, diluted 1:100): 9.9)	6.83 (active)
CNCCCC12CCC(c3ccccc31)c1ccccc12 [Maprotilline hydrochloride] (stock concentration (mM, diluted 1:100): 10)	9.12 (active)
Cc1ccnc2c1NC(=O)c1cccnc1N2C1CC1 [Viramune] (stock concentration (mM, diluted 1:100): 10)	0.21 (inactive)
COc1nc(C)nc(Cl)c1NC1=NCCN1 [Moxonidine hydrochloride] (stock concentration (mM, diluted 1:100): 9.2)	-0.58 (inactive)
CCCc1nc(C)c2c(=O)nc(-c3cc(S(=O)(=O)N4CCN(CC)CC4)ccc3OCC)[nH]n12 [Vardenafil citrate] (stock concentration (mM, diluted 1:100): 7.2)	-0.18 (inactive)
CN1[C@@H]2CC[C@H]1C[C@@H](OC(=O)c1c[nH]c3ccccc13)C2 [Tropisetron hydrochloride] (stock concentration (mM, diluted 1:100): 7.7)	0.82 (inactive)
COc1cc(C(=O)NC2CCCNC2)cc(OC)c1OC (stereo unspecified) [Troxipide] (stock concentration (mM, diluted 1:100): 10.1)	-0.27 (inactive)
CC(C)(C)NC(=O)[C@@H]1CN(Cc2cccnc2)CCN1C[C@@H](O)C[C@@H](Cc1ccccc1)C(=O)N[C@H]1c2ccccc2C[C@H]1O [Indinavir sulphate] (stock concentration (mM, diluted 1:100): 8.6)	-1.36 (inactive)
CC(=O)SCC(Cc1ccccc1)C(=O)NCC(=O)OCc1ccccc1 (stereo unspecified) [Acetorphan] (stock concentration (mM, diluted 1:100): 10)	1.65 (inactive)
O=C1C(c2c(O)[nH]c3ccccc23)=Nc2ccccc21 [Indarubicin] (stock concentration (mM, diluted 1:100): 10)	-1.36 (inactive)
